# In PubChem BioAssay:
# Values without a mark were called inactive. How the calls were made is not given here.
# Biological target: Pantothenate synthetase (Mycobacterium tuberculosis (strain ATCC 25618 / H37Rv)) (UniProt P9WIL5)
# Assay: Recombinant Mtb pantothenate synthetase (PanC) inhibitors, coupled enzyme, confirmatory (AID 375);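 further: 0% = full reaction with vehicle and 100% = no enzyme background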
# Settings: coupled enzyme assay; at 10 µM, stronger effect = higher value
# Sequence of Pantothenate synthetase (Mycobacterium tuberculosis (strain ATCC 25618 / H37Rv)) (P9WIL5 whole entry, looked up): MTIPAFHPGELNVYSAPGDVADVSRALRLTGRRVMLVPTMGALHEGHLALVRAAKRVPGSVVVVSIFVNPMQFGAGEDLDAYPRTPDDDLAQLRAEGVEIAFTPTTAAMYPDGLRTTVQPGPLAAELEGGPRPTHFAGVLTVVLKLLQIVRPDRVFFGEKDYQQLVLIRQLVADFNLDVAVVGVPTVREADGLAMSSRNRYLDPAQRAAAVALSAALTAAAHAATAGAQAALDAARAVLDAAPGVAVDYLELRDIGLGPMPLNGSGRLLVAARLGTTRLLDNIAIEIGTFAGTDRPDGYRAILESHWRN
row,Structure (SMILES),inhibition
1,O=C1NCC(COCc2ccccc2)O1 (stereo not drawn),3%
2,COC(=O)c1[nH]c(C)c(/C(O)=C2\C(=O)C(=O)N(CCN(C)C)C2c2ccccc2OC)c1C (stereo not drawn),1%
3,Cc1ccc2c(C(=O)CN3CCSCC3)c(C)[nH]c2c1,0%
4,O=C(CSc1nnc(C2CC2)n1Cc1ccccc1)c1ccc(S(=O)(=O)N2CCOCC2)cc1,0%
5,CCCCn1c(NC(=O)CC)c(C#N)c2nc3ccccc3nc21,4%
6,CC1CCN(S(=O)(=O)c2cccc(C(=O)Nc3ccccn3)c2)CC1,0%
7,O=C(NCc1ccco1)c1ccc2c(=O)n(CC3CCCO3)c(=S)[nH]c2c1 (stereo not drawn),3%
8,O=S(=O)(c1ccccc1)N1CCN(C2CCCCCCC2)CC1,8%
9,O=C1c2ccccc2C(=O)N1C/C=C/c1ccccc1,2%
10,COc1ccccc1N1CCN(CC(O)c2ccc3cc[nH]c3c2)CC1 (stereo not drawn),5%
11,O=C(CN1CCN(c2nc(-c3ccc(Cl)cc3)cs2)CC1)NCc1ccco1,4%
12,COc1ccc(CCNC(=O)CC2COc3ccccc3O2)cc1OC (stereo not drawn),0%
13,c1cc2c(cc1Cn1cnnn1)OCO2,0%
14,O=C(CCn1c(=O)c2ccccc2n(CC(=O)NCCC2=CCCCC2)c1=O)NCc1ccco1,4%
15,C/C(Nc1cccc(F)c1)=C(/C#N)C(N)=O,3%
16,CSc1ccc(-c2cc(=O)c3ccccc3o2)cc1,5%
17,CCCCc1n[nH]c2c1C(=O)CC(C)(C)C2,0%
18,CS(=O)(=O)Nc1ccc(C(=O)NCCc2ccccc2)cc1,0%
